Source: PubChem BioAssay AID1159580 (chemical genetic matrix, 2015)
Where “and” joins values, the source holds several entries; their conditions need not be identical. Identical values can stand only once. Hit rate of the full screen: of about 5,500 compounds, about 2,000 (36%) were called active. Inconclusive results (about 18%) are left out. No stated cut-off is given here; in the data, active means normalized growth mostly below about 0.91 (no sharp cut-off); inconclusive means no clear call, values can overlap the other calls; inactive means mostly above about 0.92. The list shows a part of the results.

Assay: chemical genetic growth profiling, strain panel (AID 1159580);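 further: tested at 20 µM; growth read once vehicle control cultures reached saturation at 30 °C; 1 = growth at the plate median or of vehicle wells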
Settings: S. cerevisiae deletion strains, growth OD
[1] = locus YDR150W, strain NUM1, stronger effect = lower value
[2] = locus YJR075W, strain HOC1, stronger effect = lower value
[3] = locus YMR307W, strain GAS1, stronger effect = lower value

Measured: normalized growth

NC(Cc1ccc(N(CCCl)CCCl)cc1)C(=O)O (stereo not drawn)
inactive: locus YAL013W, strain DEP1, stronger effect = lower value 0.981 | locus YAL040C, strain CLN3, stronger effect = lower value 0.995 | locus YCL061C, strain MRC1 (second series), stronger effect = lower value 0.996 | [1] 1.01 | locus YDR363W, strain ESC2, stronger effect = lower value 0.986 | locus YER002W, strain NOP16, stronger effect = lower value 0.974 | locus YGR078C, strain PAC10, stronger effect = lower value 0.976 | [2] 1 | locus YMR263W, strain SAP30, stronger effect = lower value 0.997 | [3] 1 | locus YNL153C, strain GIM3, stronger effect = lower value 1.04 | locus YNL175C, strain NOP13, stronger effect = lower value 0.977 | locus YNL197C, strain WHI3, stronger effect = lower value 0.983 | locus YNL224C, strain SQS1, stronger effect = lower value 1.01 | locus YOR083W, strain WHI5 (second series), stronger effect = lower value 0.993

O=C(O)CCCc1ccccc1
1 (inactive) and 0.818 (active): locus YHR030C, strain SLT2, stronger effect = lower value
0.998 (inactive) and 0.811 (active): locus YJL095W, strain BCK1, stronger effect = lower value
active: locus YHR079C, strain IRE1, stronger effect = lower value 0.801 | locus YIL125W, strain kgd1, stronger effect = lower value 0.892 | locus YJR066W, strain TOR1, stronger effect = lower value 0.795 | locus YKL068W, stronger effect = lower value 0.917 | locus YKL085W, strain MDH1 (second series), stronger effect = lower value 0.93 | locus YKL085W, strain MDH1, stronger effect = lower value 0.93 | locus YLR113W, strain HOG1, stronger effect = lower value 0.687 | locus YNL183C, strain NPR1, stronger effect = lower value 0.772 | locus YOR231W, strain MKK1, stronger effect = lower value 0.778 | locus YPL256C, strain CLN2, stronger effect = lower value 0.72 | locus YPR141C, strain kar3, stronger effect = lower value 0.896
inactive: locus YAL021C, strain ccr4, stronger effect = lower value 0.962 | locus YAL026C, strain drs2, stronger effect = lower value 0.989 | locus YAL030W, strain snc1, stronger effect = lower value 0.988 | locus YBL061C, strain skt5, stronger effect = lower value 0.991 | locus YBR009C, strain hhf1, stronger effect = lower value 0.988 | locus YBR021W, strain FUR4, stronger effect = lower value 0.955 | locus YBR023C, strain chs3, stronger effect = lower value 0.994 | locus YBR171W, strain sec66, stronger effect = lower value 0.975 | locus YBR229C, strain ROT2, stronger effect = lower value 0.999 | locus YBR231C, strain swc5, stronger effect = lower value 1 | locus YBR279W, strain paf1, stronger effect = lower value 0.974 | locus YCL011C, strain gbp2, stronger effect = lower value 0.98 | locus YCL016C, strain dcc1, stronger effect = lower value 0.985 | locus YCL029C, strain bik1, stronger effect = lower value 0.982 | locus YCL069W, strain vba3, stronger effect = lower value 0.981 | locus YCR088W, strain abp1, stronger effect = lower value 0.973 | locus YDL005C, strain med2, stronger effect = lower value 0.979 | locus YDL035C, strain GPR1, stronger effect = lower value 1.01 | locus YDL040C, strain nat1, stronger effect = lower value 0.989 | locus YDL074C, strain BRE1, stronger effect = lower value 1 | locus YDL101C, strain DUN1, stronger effect = lower value 1 | locus YDL185W, strain tfp1, stronger effect = lower value 0.948 | locus YDL192W, strain arf1, stronger effect = lower value 0.996 | locus YDR001C, strain nth1, stronger effect = lower value 0.977 | locus YDR069C, strain doa4, stronger effect = lower value 1 | locus YDR101C, strain arx1, stronger effect = lower value 0.941 | locus YDR137W, strain rgp1, stronger effect = lower value 1 | [1] 0.998 | locus YDR159W, strain sac3, stronger effect = lower value 0.981 | locus YDR162C, strain NBP2, stronger effect = lower value 1 | locus YDR195W, strain ref2 1.04 | locus YDR297W, strain sur2, stronger effect = lower value 0.991 | locus YDR318W, strain mcm21, stronger effect = lower value 0.986 | locus YDR334W, strain swr1, stronger effect = lower value 0.978 | locus YDR335W, strain msn5, stronger effect = lower value 0.988 | locus YDR388W, stronger effect = lower value 0.999 | locus YDR392W, strain spt3, stronger effect = lower value 0.963 | locus YDR502C, strain sam2, stronger effect = lower value 0.981 | locus YEL003W, strain gim4, stronger effect = lower value 0.986 | locus YEL037C, strain rad23, stronger effect = lower value 0.989 | locus YEL061C, strain CIN8 (second series), stronger effect = lower value 0.983 | locus YEL061C, strain CIN8, stronger effect = lower value 0.999 | locus YER015W, strain faa2, stronger effect = lower value 1 | locus YER016W, strain bim1, stronger effect = lower value 0.989 | locus YER110C, stronger effect = lower value 1 | locus YER111C, strain swi4, stronger effect = lower value 0.992 | locus YER155C, strain BEM2 (second series), stronger effect = lower value 1.01 | locus YER155C, strain BEM2, stronger effect = lower value 0.975 | locus YER167W, strain BCK2, stronger effect = lower value 1 | locus YFR010W, strain ubp6, stronger effect = lower value 0.997 | locus YGL078C, strain dbp3, stronger effect = lower value 0.933 | locus YGL086W, strain mad1, stronger effect = lower value 0.97 | locus YGL167C, strain pmr1, stronger effect = lower value 0.995 | locus YGL173C, strain kem1, stronger effect = lower value 0.997 | locus YGL227W, strain vid30, stronger effect = lower value 0.977 | locus YGL240W, strain doc1, stronger effect = lower value 1 | locus YGL248W, strain PDE1, stronger effect = lower value 0.997 | locus YGL253W, strain hxk2, stronger effect = lower value 0.974 | locus YGR135W, strain pre9, stronger effect = lower value 1.04 | locus YGR229C, strain SMI1, stronger effect = lower value 1.01 | locus YGR252W, strain gcn5, stronger effect = lower value 0.939 | locus YHR013C, strain ard1, stronger effect = lower value 1.01 | locus YHR027C, strain rpn1, stronger effect = lower value 1.01 | locus YHR079C, strain IRE1 (second series), stronger effect = lower value 0.975 | locus YHR094C, strain hxt1, stronger effect = lower value 0.995 | locus YHR129C, strain ARP1, stronger effect = lower value 0.993 | locus YHR142W, strain chs7, stronger effect = lower value 0.988 | locus YHR200W, strain rpn10, stronger effect = lower value 0.996 | locus YIL066C, strain RNR3, stronger effect = lower value 0.999 | locus YIL073C, strain SPO22, stronger effect = lower value 1.06 | locus YIR030C, strain dcg1, stronger effect = lower value 0.988 | locus YJL092W, strain hpr5, stronger effect = lower value 0.985 | locus YJL095W, strain BCK1 (second series), stronger effect = lower value 0.989 | locus YJL115W, strain asf1, stronger effect = lower value 0.986 | locus YJL129C, strain trk1, stronger effect = lower value 0.983 | locus YJL134W, strain LCB3, stronger effect = lower value 1.01 | locus YJL154C, strain vps35, stronger effect = lower value 0.976 | locus YJL164C, strain tpk1, stronger effect = lower value 0.987 | locus YJL166W, strain qcr8, stronger effect = lower value 0.992 | locus YJL168C, strain set2, stronger effect = lower value 0.998 | locus YJL187C, strain SWE1 (second series), stronger effect = lower value 0.99 | locus YJL187C, strain SWE1, stronger effect = lower value 0.99 | locus YJR043C, strain POL32, stronger effect = lower value 0.98 | [2] 1.01 | locus YKL009W, strain mrt4, stronger effect = lower value 1 | locus YKL160W, strain elf1, stronger effect = lower value 0.969 | locus YKR001C, strain vps1, stronger effect = lower value 0.951 | locus YKR026C, strain gcn3, stronger effect = lower value 0.98 | locus YKR091W, strain srl3, stronger effect = lower value 0.98 | locus YLL001W, strain dnm1, stronger effect = lower value 0.995 | locus YLL026W, stronger effect = lower value 0.985 | locus YLL041C, strain sdh2, stronger effect = lower value 0.989 | locus YLR027C, strain aat2, stronger effect = lower value 0.984 | locus YLR039C, strain RIC1, stronger effect = lower value 1.01 | locus YLR058C, strain SHM2, stronger effect = lower value 1 | locus YLR102C, strain apc9, stronger effect = lower value 0.994 | locus YLR221C, strain rsa3, stronger effect = lower value 0.955 | locus YLR258W, strain gsy2, stronger effect = lower value 0.98 | locus YLR262C, strain YPT6 (second series), stronger effect = lower value 0.968 | locus YLR262C, strain YPT6, stronger effect = lower value 1.01 | locus YLR268W, strain sec22, stronger effect = lower value 0.985 | locus YLR320W, strain mms22, stronger effect = lower value 0.992 | locus YLR330W, strain CHS5, stronger effect = lower value 0.998 | locus YLR342W, strain FKS1 (second series), stronger effect = lower value 1.05 | locus YLR342W, strain FKS1, stronger effect = lower value 1.01 | locus YLR357W, strain rsc2, stronger effect = lower value 1 | locus YLR370C, strain arc18, stronger effect = lower value 0.977 | locus YLR371W, strain rom2, stronger effect = lower value 0.99 | locus YLR384C, strain iki3, stronger effect = lower value 0.989 | locus YLR418C, strain cdc73, stronger effect = lower value 1.02 | locus YML016C, strain PPZ1, stronger effect = lower value 1.01 | locus YML032C, strain rad52, stronger effect = lower value 0.982 | locus YML120C, strain ndi1, stronger effect = lower value 1 | locus YML124C, strain tub3, stronger effect = lower value 0.986 | locus YMR058W, strain fet3, stronger effect = lower value 0.989 | locus YMR078C, strain ctf18, stronger effect = lower value 0.992 | locus YMR125W, strain sto1, stronger effect = lower value 0.999 | locus YMR129W, stronger effect = lower value 0.978 | locus YMR205C, strain PFK2, stronger effect = lower value 0.972 | locus YMR223W, strain ubp8, stronger effect = lower value 1.02 | locus YMR231W, strain pep5, stronger effect = lower value 0.985 | [3] 1.1 | locus YNL067W, strain RPL9B, stronger effect = lower value 0.981 | locus YNL071W, strain lat1, stronger effect = lower value 0.992 | locus YNL209W, strain ssb2, stronger effect = lower value 1.01 | locus YNL233W, strain BNI4, stronger effect = lower value 1 | locus YNL248C, strain rpa49, stronger effect = lower value 0.907 | locus YNL250W, strain rad50, stronger effect = lower value 0.925 | locus YNL271C, strain bni1, stronger effect = lower value 0.943 | locus YNL298W, strain CLA4, stronger effect = lower value 0.955 | locus YNL307C, strain MCK1, stronger effect = lower value 0.992 | locus YNL322C, strain KRE1 (second series), stronger effect = lower value 0.954 | locus YNR049C, strain mso1, stronger effect = lower value 0.975 | locus YNR052C, strain pop2, stronger effect = lower value 0.986 | locus YOL012C, strain htz1 1.62 | locus YOL147C, strain pex11, stronger effect = lower value 0.987 | locus YOR001W, strain rrp6, stronger effect = lower value 0.962 | locus YOR061W, strain CKA2, stronger effect = lower value 1 | locus YOR069W, strain VPS5, stronger effect = lower value 1 | locus YOR070C, strain gyp1, stronger effect = lower value 0.988 | locus YOR080W, strain dia2, stronger effect = lower value 0.994 | locus YOR083W, strain WHI5, stronger effect = lower value 0.975 | locus YOR106W, strain vam3, stronger effect = lower value 0.988 | locus YOR136W, strain idh2, stronger effect = lower value 0.976 | locus YOR144C, strain elg1, stronger effect = lower value 0.996 | locus YOR184W, strain ser1, stronger effect = lower value 0.988 | locus YOR265W, strain rbl2, stronger effect = lower value 0.989 | locus YOR270C, strain vph1, stronger effect = lower value 0.991 | locus YOR290C, strain snf2, stronger effect = lower value 0.962 | locus YOR316C, strain cot1, stronger effect = lower value 0.998 | locus YPL051W, strain arl3, stronger effect = lower value 0.988 | locus YPL055C, strain LGE1, stronger effect = lower value 0.963 | locus YPL078C, strain atp4, stronger effect = lower value 0.985 | locus YPL106C, strain sse1, stronger effect = lower value 0.969 | locus YPL240C, strain hsp82, stronger effect = lower value 0.988 | locus YPL241C, strain CIN2, stronger effect = lower value 1.01 | locus YPR119W, strain clb2, stronger effect = lower value 0.995 | locus YPR163C, strain tif3, stronger effect = lower value 0.983 | locus YPR167C, strain met16, stronger effect = lower value 0.99 | strain wtn01, stronger effect = lower value 0.995
